One test addresses Albumin (Bos taurus) (UniProt P02769). Description: compounds binding labelled BSA control protein – biochemical, small-molecule microarray, Alexa647 label, 635/667 nm fluorescence, artefact control for SMM control protein annotation, profiling panel (AID 1118).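 Further: score merges 667 nm emission intensity and signal-to-noise per printed compound spot.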 As to conditions: BSA-A647 binding, fluorescence 635 nm, higher = more signal.
A short description of test [1]: probe aXIP binding to arrayed compounds – biochemical, NeuroSMM set, 635/667 nm fluorescence, primary screen (AID 1119).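 Further: probe is the protein aXip251-270 applied at 1 µg/mL to compound-printed slides; binding of probe to printed compounds measured as 667 nm fluorescence plus signal to noise.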 As to conditions: small-molecule microarray, higher = more signal, called active from +8 up or from −8 down.
Test [2] is described as follows: probe aNOTCH3 binding on compound microarray – biochemical, small-molecule microarray, 635/667 nm fluorescence, primary screen (AID 1120).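 Further: probe is a biotin-tagged antibody raised against NOTCH3 rather than NOTCH3 protein; score merges spot fluorescence near 667 nm with spot signal to noise.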 As to conditions: higher = more signal.
Test [3] is described as follows: probe aNOTCH2 binding on compound microarray – biochemical, small-molecule microarray, 635/667 nm fluorescence, primary screen (AID 1121).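 Further: score merges feature fluorescence read at 667 nm with its signal to noise.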 The settings on record: higher = more signal.
In test [4] the target is Carbonic anhydrase 2 (Homo sapiens) (UniProt P00918). Description: compounds binding carbonic anhydrase 2 – biochemical, small-molecule microarray, Alexa647-labelled CAII, profiling panel (AID 1122). As to conditions: CAII-A647 binding fluorescence, higher = more signal.
Test [5] can be described thus: COS7 lysate on small-molecule microarray, probe aHis, 635 nm (AID 1123).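 Further: z-score combines 667nm fluorescence intensity with signal-to-noise per printed compound spot.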 As to conditions: COS7 cell lysate, fluorescence, higher = more signal.
A short description of test [6]: probe aLAP1 signal on lysate-treated microarray – cell lysate, small-molecule microarray, COS7 lysate, primary screen (AID 1124).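 Further: lysate comes from COS7 cells expressing LAP1 and is applied at 0.3 µg/mL; score merges spot fluorescence near 667 nm with signal-to-noise over triplicate slides.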 The settings on record: probe aLAP1, fluorescence, higher = more signal.
In a further test the test system is Sam68 (KHDRBS1). Description: compounds binding KHDRBS1 protein – biochemical, small-molecule microarray, 635 nm fluorescence, primary screen (AID 1125).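 Further: score merges 667 nm channel intensity with signal to noise over triplicate slides.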 The settings on record: higher = more signal.
The test system of test [7] is Chordin-like protein 2 (CHRDL2). Briefly: compounds binding chordin-like 2 – biochemical, small-molecule microarray, 635 nm fluorescence, primary screen (AID 1126).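 Further: printed compound slides probed with Chrdl2 protein at 4 µg/mL for 1 h at 4 C; score merges 667 nm emission intensity with signal to noise over three replicate slides.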 As to conditions: fluorescence 635 nm, higher = more signal.
In test [8] the target is Concanavalin-A (Canavalia ensiformis) (UniProt P02866). Description: compounds binding concanavalin A lectin – biochemical, small-molecule microarray, Alexa647 label, 635 nm, artefact control for SMM control protein annotation, primary screen (AID 1127).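 Further: z combines 667 nm emission intensity with signal-to-noise across three replicate slides.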 As to conditions: ConA-A647 binding fluorescence, higher = more signal.
Concanavalin-A (Canavalia ensiformis), sequence (P02866 whole entry, looked up): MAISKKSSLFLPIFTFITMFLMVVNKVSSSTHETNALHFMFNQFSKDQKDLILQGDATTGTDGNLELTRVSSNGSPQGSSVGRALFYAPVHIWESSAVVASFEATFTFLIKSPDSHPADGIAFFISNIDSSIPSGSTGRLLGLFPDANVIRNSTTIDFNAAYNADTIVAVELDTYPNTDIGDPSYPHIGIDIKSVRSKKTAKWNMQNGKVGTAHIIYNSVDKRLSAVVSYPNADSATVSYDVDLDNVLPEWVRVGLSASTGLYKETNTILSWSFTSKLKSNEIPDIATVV
The nature of test [9]: compounds binding Alexa647 anti-His antibody – biochemical, small-molecule microarray, 635 nm fluorescence, artefact control for SMM control protein annotation, primary screen (AID 1128).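 Further: score merges feature fluorescence with signal-to-noise for each printed compound spot.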 As to conditions: higher = more signal.
Test [10] deals with Human papillomavirus type 1a E7 protein (residues 1-88). Description: HPV1a E7 small-molecule binders, primary screen, biochemical, small-molecule microarray, residues 1-88, 635 nm (AID 1129). The settings on record: small-molecule microarray binding, fluorescence 635 nm; higher = more signal.
Test [11] concerns the target Focal adhesion kinase 1 (Homo sapiens) (UniProt Q05397). Briefly: PTK2 protein binding on printed compound slides – biochemical, small-molecule microarray, 635/667 nm fluorescence, BSA, DTT, primary screen (AID 1130).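 Further: composite of spot emission at 667 nm and signal to noise over triplicate slides.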 The settings on record: 635 nm fluorescence, higher = more signal.
Test [12] concerns Fibrinogen (Alexa647-labelled). Briefly: Alexa647-fibrinogen binding to printed small molecules – biochemical, small-molecule microarray, 635/667 nm fluorescence, artefact control for SMM control-protein annotation, profiling panel (AID 1131).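 Further: z-score merges 667 nm fluorescence with per-spot signal-to-noise over triplicate slides.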 As to conditions: fibrinogen-A647 binding fluorescence, higher = more signal.
Test [13] addresses Follistatin (Homo sapiens) (UniProt P19883). Briefly: FST protein binding to printed compounds – biochemical, small-molecule microarray, 635/667 nm fluorescence, primary screen (AID 1132). As to conditions: 635 nm fluorescence, higher = more signal.
Test [14] has as its target Fibroblast growth factor 2 (Homo sapiens) (UniProt P09038). Briefly: basic fibroblast growth factor binding to printed compounds – biochemical, small-molecule microarray, 635/667 nm fluorescence, primary screen (AID 1133). As to conditions: FGF2, fluorescence 635/667, higher = more signal.
Test [15] in a line: JC-1 mitochondrial potential readout, lung cancer cells – cell-based, A549, JC-1 fluorescence, basal, 24 h, 100 nL, profiling panel (AID 1138).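 Further: A549 lung adenocarcinoma cells under basal conditions with no added stimulus; test concentration not given here.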 As to conditions: higher = more signal.
The subject of another test is Lefty1. Briefly: Lefty1 protein binding to printed compounds – biochemical, small-molecule microarray, 635/667 nm fluorescence, primary screen (AID 1139). The settings on record: fluorescence 635/667, higher = more signal.
Test [16] deals with wheat germ agglutinin (Triticum aestivum), Alexa647-labelled. Description: Alexa647-WGA lectin binding to printed small molecules – biochemical, small-molecule microarray, 635/667 nm fluorescence, artefact control for SMM control-protein annotation, profiling panel (AID 1140).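 Further: score merges 667 nm feature emission with signal to noise over triplicate slides.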 As to conditions: WGA-A647 binding, 635 nm fluorescence, higher = more signal.
The target in test [17] is Luciferin 4-monooxygenase (Photinus pyralis) (UniProt P08659). Description: inhibition of purified Photinus pyralis luciferase – biochemical, luminescence, purified enzyme, 2006 set, primary screen (AID 1141).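 Further: cell-free assay with purified firefly luciferase at 100 ng per well in PBS; test concentration not given here.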 As to conditions: purified firefly luciferase, SteadyGlo luminescence, 30 min; higher = more signal, called active from +8 up or from −8 down.
Luciferin 4-monooxygenase (Photinus pyralis), sequence (P08659 whole entry, looked up): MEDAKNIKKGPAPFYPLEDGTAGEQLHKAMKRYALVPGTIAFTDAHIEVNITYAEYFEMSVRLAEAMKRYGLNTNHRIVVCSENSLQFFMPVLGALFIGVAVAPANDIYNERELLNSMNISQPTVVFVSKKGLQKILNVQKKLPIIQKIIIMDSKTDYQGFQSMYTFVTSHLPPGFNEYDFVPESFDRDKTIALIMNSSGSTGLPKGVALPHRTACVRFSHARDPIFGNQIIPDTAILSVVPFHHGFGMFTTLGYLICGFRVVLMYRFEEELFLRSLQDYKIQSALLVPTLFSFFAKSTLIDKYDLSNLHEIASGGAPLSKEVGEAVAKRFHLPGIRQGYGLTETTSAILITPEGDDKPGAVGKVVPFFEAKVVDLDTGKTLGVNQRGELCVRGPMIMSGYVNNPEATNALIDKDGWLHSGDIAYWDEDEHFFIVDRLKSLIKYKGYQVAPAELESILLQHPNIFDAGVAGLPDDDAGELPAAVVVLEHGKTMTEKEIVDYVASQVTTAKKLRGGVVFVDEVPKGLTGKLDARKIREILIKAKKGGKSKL

Active and inactive are the calls of the source.

Follistatin (Homo sapiens), sequence (P19883 whole entry, looked up): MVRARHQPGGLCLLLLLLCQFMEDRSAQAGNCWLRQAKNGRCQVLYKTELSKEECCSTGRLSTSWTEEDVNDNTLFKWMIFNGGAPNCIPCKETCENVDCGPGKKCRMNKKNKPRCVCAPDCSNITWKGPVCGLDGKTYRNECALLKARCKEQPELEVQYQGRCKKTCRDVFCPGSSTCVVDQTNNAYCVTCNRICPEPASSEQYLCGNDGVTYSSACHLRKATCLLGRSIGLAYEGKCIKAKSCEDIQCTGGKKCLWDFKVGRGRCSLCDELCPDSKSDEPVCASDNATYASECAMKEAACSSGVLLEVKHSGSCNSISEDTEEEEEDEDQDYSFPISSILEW
Focal adhesion kinase 1 (Homo sapiens), sequence (Q05397 whole entry, looked up): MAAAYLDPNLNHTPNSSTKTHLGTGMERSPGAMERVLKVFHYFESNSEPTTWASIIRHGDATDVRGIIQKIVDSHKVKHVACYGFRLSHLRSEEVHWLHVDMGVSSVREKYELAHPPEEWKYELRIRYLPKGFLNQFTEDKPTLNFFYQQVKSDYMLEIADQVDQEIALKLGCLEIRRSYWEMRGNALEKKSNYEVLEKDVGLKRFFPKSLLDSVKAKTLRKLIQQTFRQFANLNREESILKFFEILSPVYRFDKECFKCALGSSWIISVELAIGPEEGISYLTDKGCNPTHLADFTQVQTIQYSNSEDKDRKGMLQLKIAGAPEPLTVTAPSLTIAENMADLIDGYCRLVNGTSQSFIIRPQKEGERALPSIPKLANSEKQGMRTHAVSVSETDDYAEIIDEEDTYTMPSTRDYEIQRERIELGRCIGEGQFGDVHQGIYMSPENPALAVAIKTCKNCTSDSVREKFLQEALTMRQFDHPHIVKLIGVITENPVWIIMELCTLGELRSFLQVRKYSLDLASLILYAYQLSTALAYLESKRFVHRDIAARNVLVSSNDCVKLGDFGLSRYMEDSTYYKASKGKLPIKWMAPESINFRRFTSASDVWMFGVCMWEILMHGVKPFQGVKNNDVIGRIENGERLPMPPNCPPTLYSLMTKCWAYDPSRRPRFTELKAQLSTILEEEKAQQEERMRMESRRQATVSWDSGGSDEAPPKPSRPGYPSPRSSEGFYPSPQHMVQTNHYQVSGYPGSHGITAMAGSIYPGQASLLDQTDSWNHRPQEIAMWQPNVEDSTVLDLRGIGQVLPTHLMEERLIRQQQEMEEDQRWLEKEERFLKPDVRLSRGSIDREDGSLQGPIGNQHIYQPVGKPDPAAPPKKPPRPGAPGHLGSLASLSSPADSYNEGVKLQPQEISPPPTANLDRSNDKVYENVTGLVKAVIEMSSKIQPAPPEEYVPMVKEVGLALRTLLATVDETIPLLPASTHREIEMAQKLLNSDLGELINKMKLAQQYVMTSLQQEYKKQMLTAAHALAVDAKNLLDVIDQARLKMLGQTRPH
Albumin (Bos taurus), sequence (P02769 whole entry, looked up): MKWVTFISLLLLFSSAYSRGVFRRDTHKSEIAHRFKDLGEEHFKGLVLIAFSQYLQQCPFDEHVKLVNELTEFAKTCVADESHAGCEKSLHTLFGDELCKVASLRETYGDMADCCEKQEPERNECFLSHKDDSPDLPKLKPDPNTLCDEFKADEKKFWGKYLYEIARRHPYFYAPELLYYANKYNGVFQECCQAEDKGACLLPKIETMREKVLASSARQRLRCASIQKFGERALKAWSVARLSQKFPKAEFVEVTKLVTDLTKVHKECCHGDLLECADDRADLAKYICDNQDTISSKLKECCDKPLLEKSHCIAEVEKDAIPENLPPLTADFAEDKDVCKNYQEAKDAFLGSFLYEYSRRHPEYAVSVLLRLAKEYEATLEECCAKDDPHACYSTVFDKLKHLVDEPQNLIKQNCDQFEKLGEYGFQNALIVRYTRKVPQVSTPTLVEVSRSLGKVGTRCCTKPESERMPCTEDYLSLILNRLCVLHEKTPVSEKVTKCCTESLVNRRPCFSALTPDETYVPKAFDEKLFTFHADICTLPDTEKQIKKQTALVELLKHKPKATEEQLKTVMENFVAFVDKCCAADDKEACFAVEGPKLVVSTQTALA
Fibroblast growth factor 2 (Homo sapiens), sequence (P09038 whole entry, looked up): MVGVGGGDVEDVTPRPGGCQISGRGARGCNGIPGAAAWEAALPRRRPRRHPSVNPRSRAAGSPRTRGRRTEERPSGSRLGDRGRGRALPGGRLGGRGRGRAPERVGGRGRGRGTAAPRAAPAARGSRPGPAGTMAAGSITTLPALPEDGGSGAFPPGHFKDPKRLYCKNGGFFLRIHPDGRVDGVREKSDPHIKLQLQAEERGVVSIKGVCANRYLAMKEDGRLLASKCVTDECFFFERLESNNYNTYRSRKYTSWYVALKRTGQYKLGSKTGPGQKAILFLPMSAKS

On to `CC(C)[C@H](NC(=O)OC(C)(C)C)[C@@H](O)CC(=O)C(C)(C)C`, for which the composite z-score is -0.269 in the test with Albumin (Bos taurus); -0.178 in test [2]; -0.152 in test [3]; -0.163 in test [4]; 0.163 in test [5]; -0.0769 in test [6]. For the same molecule, the composite z-score in the test with Sam68 (KHDRBS1) was -0.0938; in test [7], 0.591; in [8] it was 0.188; in test [9], -0.007; in test [10], -0.195; in test [11], -0.402. The composite z-score in [12] was 0.0622; in [13] it was 0.359; in test [14], 0.516; in the test on Lefty1 it was 0.627; in [16], -0.0466. In addition, the composite Z-score in [1] is -0.382 (inactive). Further, the z-score was 0.109 in test [15] and 0.0879 (inactive) in test [17].
Regarding `O=C1C[C@@H](O)[C@@H](O)[C@@H]2[C@@H]3C(=O)N(Cc4ccccc4)C(=O)[C@@H]3CC[C@H]12`, the composite z-score in the test with Albumin (Bos taurus) is -0.0028; in test [2], 0.111; in test [3] it was -0.107; in test [4], 0.213; in test [5], -0.0842; in test [6], 0.23. The composite z-score was determined as 0.184 in the test on Sam68 (KHDRBS1); 0.415 in [7]; 0.941 in [8]; 0.0747 in test [9]; 0.467 in test [10]; 0.141 in [11]. In addition, the composite z-score was 0.872 in test [12]; 0.967 in [13]; 0.347 in test [14]; 0.329 in the test on Lefty1; 0.565 in test [16]. In addition, in test [1], the composite Z-score is -0.082 (inactive). In addition, the z-score in test [15] was -0.579; in test [17], 0.675 (inactive).
For `CCOC(=O)[C@H](CC(C)C)NC(=O)CCC1CC(OC(=O)NCc2ccc3c(c2)OCO3)CC2(CCCC(COC(=O)NCCc3ccccc3OC)O2)O1` (stereo not given in full), the composite z-score was 0.31 with Albumin (Bos taurus); -0.0328 in [2]; -0.0633 in test [3]; 0.127 in [4]; 0.754 in test [5]; 0.0278 in [6]. Moreover, the composite z-score in the test with Sam68 (KHDRBS1) came to 1.29; in test [7] it was 0.663; in [8], 1.05; in test [9], 0.746; in [10], 1.13; in test [11] it was 0.283. Also, the composite z-score was determined as 0.669 in test [12]; 0.826 in [13]; 1.15 in [14]; 0.787 in the test on Lefty1; 0.196 in [16]. Besides, in test [1], the composite Z-score is 1.05 (inactive). In addition, the z-score was -0.717 in test [15] and 0.867 (inactive) in test [17].
Turning to `COC(=O)[C@H](C)NC(=O)CCC1CC(OC(=O)NCCc2ccc(F)cc2)CC2(CCCC(COC(=O)NCc3ccccc3)O2)O1` (stereo not given in full), the composite z-score is 0.431 with Albumin (Bos taurus); -0.0511 in test [2]; -0.208 in [3]; 0.266 in test [4]; 0.253 in test [5]; -0.0955 in test [6]. The composite z-score was 1.31 in the test with Sam68 (KHDRBS1); 0.774 in [7]; 0.619 in [8]; 0.36 in test [9]; 0.775 in [10]; 0.0965 in [11]. Also, the composite z-score in [12] was determined as 0.911; in test [13], 0.913; in [14], 1.13; in the test on Lefty1, 0.875; in test [16], 0.0915. Also, in test [1], the composite Z-score was 0.0852 (inactive). For the same molecule, the z-score in test [15] was 0.708; in [17] it was 0.835 (inactive).
As to `CCCNC(=O)OC[C@H]1O[C@H](CCON=C2c3cc(OC)ccc3O[C@H](c3cccc(OC)c3)[C@H]2O)C=C[C@@H]1Oc1ccc(OC)cc1`, the composite z-score was determined as 0.491 with Albumin (Bos taurus); 0.219 in [2]; 0.0889 in [3]; 0.137 in test [4]; 1.24 in test [5]; 0.812 in test [6]. Further, the composite z-score in the test with Sam68 (KHDRBS1) stood at 0.956; in test [7], 0.366; in test [8], 0.493; in test [9], 2.07; in test [10] it was 0.824; in test [11] it was 0.222. Besides, the composite z-score in test [12] came out at 0.618; in test [13] it was 0.418; in test [14], 1.11; in the test with Lefty1, 0.292; in test [16] it was 0.228. Also, the composite Z-score in test [1] was 3.22 (inactive). Further, the z-score in [15] was 1.2; in test [17] it was 0.652 (inactive).
As for `CC(C)[C@@H](OCc1ccccc1)[C@H](C)C=NO[C@@H](C)c1cn([C@H](CO)Cc2ccccc2)nn1`, the composite z-score was 0.449 with Albumin (Bos taurus); 0.209 in test [2]; -0.146 in test [3]; -0.227 in test [4]; -0.205 in test [5]; -0.0074 in test [6]. Also, the composite z-score with Sam68 (KHDRBS1) was 0.706; in test [7], 0.191; in test [8], -0.36; in test [9] it was 0.08; in test [10], -0.147; in test [11] it was -0.0232. Also, the composite z-score in test [12] was -0.157; in test [13] it was -0.0854; in test [14], 0.346; in the test on Lefty1 it was 0.249; in test [16], 0.0578. The composite Z-score in [1] was -0.0527 (inactive). Also, the z-score in [15] is -1.02; in test [17], -0.197 (inactive).

These data come from PubChem BioAssay.
